About 79,000 compounds went through this panel and 15% of them were active in at least one assay; those are over-represented in the sample as a whole. Active and inactive are the calls of the source. Cut-off read from the data, not from the text of the source: active = growth inhibition above about 70%; inactive = the rest.
What was measured:
[1] = NCI Yeast Anticancer Drug Screen. Data for the rad50 strain (AID 155);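 note: 0% = growth of vehicle-only cultures of the same strain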; settings: S. cerevisiae rad50 strain growth inhibition; at 50.0 µM; hits give high values
Procedure, shortened: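 Growth of the mutant yeast was measured after compound exposure and referenced to vehicle-treated cultures.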

[2] = NCI Yeast Anticancer Drug Screen. Data for the mec2-1 strain (AID 157); settings: S. cerevisiae mec2-1 strain, at 50.0 µM, hits give high values
Procedure, shortened: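 Growth inhibition is read against vehicle-treated controls after compound exposure of the mec2-1 yeast strain, which is defective in DNA damage repair or cell cycle control.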

[3] = NCI Yeast Anticancer Drug Screen. Data for the sgs1 mgt1 strain (AID 161);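 note: 0% = growth of cultures given vehicle only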; settings: S. cerevisiae sgs1 mgt1 strain, at 50.0 µM, hits give high values
Procedure, shortened: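 Growth of a repair-deficient yeast mutant was monitored after compound treatment and expressed as inhibition relative to vehicle-treated cultures.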

[4] = NCI Yeast Anticancer Drug Screen. Data for the bub3 strain (AID 167); settings: S. cerevisiae bub3 mutant strain, at 50.0 µM, hits give high values
Procedure, shortened: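 Whole-cell yeast assay. The mutant strain was incubated with compounds, and growth inhibition was determined by comparison with vehicle-treated cells.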

[5] = NCI Yeast Anticancer Drug Screen. Data for the mlh1 rad18 strain (AID 175); settings: S. cerevisiae mlh1 rad18 strain growth inhibition; at 50.0 µM; hits give high values
Procedure, shortened: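 Cells of a genetically altered yeast strain, deficient in DNA damage repair, were treated with compound. Their growth was then compared with that of vehicle-treated cultures to give inhibition.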

[6] = NCI Yeast Anticancer Drug Screen. Data for the cln2 rad14 strain (AID 165);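 note: 0% = growth equal to vehicle treated cultures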; settings: S. cerevisiae cln2 rad14 strain, at 50.0 µM, hits give high values
Procedure, shortened: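 Growth inhibition, relative to vehicle-treated controls, is the read-out. The test organism is a yeast strain with defined genetic alterations, cln2 rad14.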

Measured: growth inhibition

Cc1ccc(Cl)cc1NC(=S)N(C)C
inactive: [1] 15.9% | [2] 16.1% | [3] 34.7% | [4] 50.2% | [5] 24.5%

Cc1ccc(N=Nc2c(O)n(C)c(=O)n(C)c2=O)cc1C
inactive: [1] -8.3% | [2] -5.7% | [3] -17.2% | [4] -18.6% | [5] -12.8%

Cc1cnc2cc(Cl)ccc2c1NCCN(CC(C)C)CC(C)C
inactive: [1] -11% | [2] 0.7% | [3] -10.6% | [4] 0.05% | [5] -30.8%

COc1ccc(C2=NN(C(C)=O)c3nc4ccccc4nc3O2)cc1
inactive: [1] -25.2% | [2] -28.8% | [3] -20% | [4] -24.6%

c1ccc(C2c3ccccc3-c3ncnc(N4CCCCC4)c32)cc1 (configuration not stated)
inactive: [1] 9.4% | [2] -3.15% | [3] 24.8% | [4] -0.45% | [5] 14.7%

CC1CC(c2ccccc2)S(=O)(=O)O1 (configuration not stated)
inactive: [1] -5.9% | [2] -4.3% | [3] -3.7% | [4] 35% | [5] -9.95%

COc1cc2c(cc1OC)C1=NN(c3ccccc3)C(=O)C1CC2 (configuration not stated)
inactive: [1] 22.8% | [2] 12.6% | [3] 12.3% | [4] 5.55% | [5] 18.8%

CN1CCN(C2=NCCO2)CC1
inactive: [1] 6.4% | [2] 22.1% | [3] 32.3% | [4] 12.8% | [5] 20.2%

Cc1ccc(S(=O)(=O)N/N=C/C(O)C(O)C(O)C(O)CO)cc1 (configuration not stated)
inactive: [1] 5.9% | [2] -5.15% | [3] -14.8% | [4] -8.45% | [5] 12.3%

CCOC(=O)c1cnc2cc3c(cc2c1Nc1cccc(C(F)(F)F)c1)OCO3
inactive: [1] 5.95% | [2] -8.85% | [3] -9.5% | [4] -2.75% | [5] -11.6%

C[N+](C)(CCOc1ccccc1)Cc1ccccc1
inactive: [1] 55% | [2] 25.8% | [3] 39.3% | [4] 48% | [5] 31.5%

O=[N+]([O-])c1ccc(-c2ccncc2)cc1
inactive: [1] -32% | [2] -31.9% | [3] -19.4% | [6] 20.6% | [4] -18.1% | [5] -9.05%

N#CCCNc1ccc2c(c1)Cc1ccccc1-2
inactive: [1] 1.65% | [2] 3.4% | [3] 18.6% | [4] 12.4% | [5] -27.5%

c1ccc2c(c1)C1C3c4ccccc4C1C1C2C31
inactive: [1] 5.1% | [2] 12.1% | [3] -0.1% | [4] 3.5% | [5] -2.8%

CCc1ccc(C(=O)CN2CCCc3ccccc32)cc1
inactive: [1] -13.4% | [2] 0.7% | [3] -6.55% | [4] 1.95% | [5] -13.8%

Cn1c(=O)c2nc3sc4c(n3c2n(C)c1=O)C(=O)c1ccccc1C4=O
inactive: [1] -17% | [2] 21.4% | [3] 11.2% | [6] -11.2% | [4] -11% | [5] 25.4%

O=C1c2c(F)c(F)c(F)c(F)c2SC2=Nc3cccc4cccc(c34)N12
inactive: [1] -17.5% | [2] -3.8% | [3] -37.3% | [4] -4.25% | [5] -37.8%

CC(=O)CC(C)=NCCCCN=C(C)CC(C)=O
inactive: [1] -12.6% | [2] -29.1% | [3] 5.55% | [4] -25.2% | [5] -17.3%

O=S(O)CCCCCSSSCCCCCS(=O)O
inactive: [1] 8.2% | [2] 8.8% | [3] -2.8% | [4] 9.05% | [5] 44.7%

COc1cc2cccc(NC(=O)c3cc(OC)c(OC)c(OC)c3Br)c2cc1OC
inactive: [1] 31.4% | [2] 12.4% | [3] 16.6% | [4] 44.5% | [5] 20.7%

NC(=O)CCC(N)=O
inactive: [1] 22.6% | [2] 5.75% | [3] 5.25% | [4] 17.1% | [5] 1.45%

c1ccc(C2(c3ccccc3)Oc3ccccc3O2)cc1
inactive: [1] -10.1% | [2] 3.65% | [3] -6.45% | [4] -6.4% | [5] 7.3%

Cc1cc(O)c2c(c1)C(=O)C=CC2=O
inactive: [1] 6.7% | [2] 5.2% | [3] 1.3% | [4] 10.3% | [5] -25.9%

O=C(Nc1cc2c(cc1[N+](=O)[O-])-c1c(F)cccc1C2)C(F)(F)F
inactive: [1] 9.8% | [2] 1.4% | [3] 8.25% | [4] 4.9% | [5] 2.15%

CN(C)c1ccc(/C=N\NC(=S)NN2CCN(NC(=S)N/N=C\c3ccc(N(C)C)cc3)CC2)cc1
inactive: [1] 30.2% | [2] 11.1% | [3] 5.2% | [4] 1.55% | [5] 27.8%

CCN1CCCC(SC(=O)C(O)(c2ccccc2)c2ccccc2)C1 (configuration not stated)
inactive: [1] -16.6% | [2] -5.75% | [3] -22.1% | [4] -4.15% | [5] 0.15%

O=C(CCCc1ccccn1)c1ccccc1
inactive: [1] 1.8% | [2] 3.85% | [3] 2.5% | [4] -31.6% | [5] -1.45%

O=C1c2ccccc2C(=O)N1CC1CC(S(=O)(=O)c2ccccc2)=NO1 (configuration not stated)
inactive: [1] -1.8% | [2] -15.2% | [3] -0.4% | [4] -7.6% | [5] 5%

CC(=C/C=C/C=C(C)\C=C\C=C(\C)C(=O)O)/C=C/C=C(/C)C(=O)O
inactive: [1] 18.1% | [2] -7.95% | [3] 8.65% | [4] 16.4% | [5] 16.9%

COc1ccc2c(c1)C(=O)C1CCC(=O)N1C2c1ccc2c(c1)OCO2 (configuration not stated)
inactive: [1] -9.65% | [2] 18.3% | [3] 10.2% | [4] 47.1% | [5] -0.3%

CCCCCCCCCCCCCCCCc1c(C(=O)OC)nc(NN)[nH]c1=O
inactive: [1] -6.3% | [2] 5.2% | [3] -26.5% | [4] 2.1% | [5] -12.8%

CN(C)c1ccc(/C=C2N=C(/C=C\c3ccccc3)OC\2=O)cc1
inactive: [1] -5.5% | [2] 4.75% | [3] -6.05% | [4] 7.55% | [5] 9.45%

Cc1nc2c(SCc3ccccc3)ncnc2o1
inactive: [1] 16.1% | [2] -9.5% | [3] 14.9% | [4] 35.4% | [5] 19.5%

COC(=O)c1ccc2c(c1)nnn2C(C)=O
inactive: [1] -9.55% | [2] -12.7% | [3] -7.25% | [4] 1.7% | [5] 4.65%

CCC[CH2][Sn]([CH2]CCC)([O]C(=O)c1cccc(F)c1F)[O][Sn]([CH2]CCC)([CH2]CCC)[O]C(=O)c1cccc(F)c1F
active: [1] 89.4% | [2] 91.5% | [3] 91.2% | [4] 90% | [5] 86%

COC(=O)NC(Cc1ccccc1)NC(=O)OC(C)(C)C (configuration not stated)
inactive: [1] -30.6% | [2] -46% | [3] -20.5% | [4] -4.25% | [5] -12.9%

CN(C)CCC(=O)c1ccc(C(=O)CCN(C)C)cc1
inactive: [1] -0.4% | [2] 25.6% | [3] -17.1% | [4] -16.2% | [5] -21.2%

C1CSCCSCSCCS1
inactive: [1] 32.1% | [2] 11.8% | [3] 17.8% | [4] 42.4% | [5] 17.8%

CC1=NS(=O)(=O)c2ccccc2N1
inactive: [1] 0.3% | [2] -4.4% | [3] 4.75% | [6] 15.9% | [4] 4.45% | [5] 10.2%

Reference: PubChem BioAssay (NCI)
